Compound activity (PubChem)
SARS PLP yeast = qHTS of Yeast-based Assay for SARS-CoV PLP. 0.19% of 330,000 active. Potency, µM (highest dose often 32.9 µM), without a hit: at the top dose activity, positive = growth rescue, usual class: activators. S. cerevisiae expressing SARS-CoV PLpro, growth rescue. AID 485353, 2010; calls by dose curve; note: potency is the fitted concentration of half-maximal effect; 0% is about no effect; nearly all actives have a fitted effect of over 55% in size
Pf growth 48h = Primary qHTS for delayed death inhibitors of the malarial parasite plastid, 48 hour incubation; Potency, µM (series often up to 28.7 µM), for the others: at the top dose activity change, negative = inhibition, hits mostly inhibitors; 5.9% of 310,000 active; P. falciparum luciferase growth in erythrocytes, 48 h; note: potency is the fitted concentration of half-maximal effect; % is set by controls: 0 for no effect and ±100 for the full control effect
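Parasite viability was followed by luminescence of a genomically integrated firefly luciferase. Cultures held 0.1% parasitemia at 2% hematocrit (final), incubated under 5% CO2 at 37 C.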
NS1 inh = qHTS Assay for Inhibitors of Influenza NS1 Protein Function; 0.4% of 270,000 active; Potency, µM (top dose mostly 46.1 µM), for inactives: top-dose activity, positive = more growth; AID 2326, 2010; calls by dose curve; note: potency is the fitted concentration of half-maximal effect; actives are rising curves; nearly all actives have a fitted effect of over 50% in size
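S. cerevisiae expressing influenza A NS1, grown in glucose, washed, then diluted 1:100 into pH 6.0 -URA galactose medium with 23 nl compound. Growth recovery read as OD600; NS1-free strain serves as control.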
CHX counter = Cycloheximide Counterscreen for Small Molecule Inhibitors of Shiga Toxin; cell reporter, cycloheximide protein synthesis inhibition counterscreen; max response, %; 12% of 300,000 active; AID 2314, 2010; in the data active = max response mostly above about 13%, no sharp cut-off; inactive = mostly below about 14%; note: read at 38.3 µM for the half of the compounds with a filed dose; 0% is about no effect
Pf growth 96h = Primary qHTS for delayed death inhibitors of the malarial parasite plastid, 96 hour incubation. 6.9% of 320,000 active. Potency, µM (top dose mostly 28.7 µM), for inactives: top-dose activity change, negative = inhibition, most hits filed as inhibitors. P. falciparum luciferase reporter growth, 96 h; note: potency is the fitted concentration of half-maximal effect; % is set by controls: 0 for no effect and ±100 for the full control effect
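Delayed-death screen, second-generation endpoint: infected erythrocytes, 2% hematocrit, 0.05% parasitemia final; 96 hours at 37 C, 5% CO2; luciferase detection reagent; luminescence decrease equals reduced growth.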
Shiga toxin inh = A qHTS for Small Molecule Inhibitors of Shiga Toxin; Vero cells, Shiga toxin protein synthesis inhibition reporter; inhibition, % at 38.7 µM; 9.2% of 290,000 active; in the data active = inhibition mostly above about 28%, no sharp cut-off; inactive = mostly below about 43%; note: 0% is about no effect
* hit, by the source's call; ? = inconclusive; . = not tested or not shown; [ ] = remark or other dose. A selection: hits, their analogues and other compounds. The true share with any hit is near 21%. Unless noted, calls come from the whole dose curve; as a rule, active = well fitted inhibition curve with a large enough effect; inconclusive = small, poorly fitted or top-dose-only effect, or another doubt; inactive = no such curve, though single readings can be large or run the other way.

SMILES | SARS PLP yeast | Pf growth 48h | NS1 inh | CHX counter | Pf growth 96h | Shiga toxin inh
CN(CC(=O)Nc1ccc(F)cc1)S(=O)(=O)c1ccc2c(c1)c(=O)n(C)c(=O)n2C | -1% | -9% | -6% | -3 | -1% | -8
O=C(CCl)N1CCN(S(=O)(=O)c2ccc3c(c2)CCC3)CC1 | 1% | 2.3µM* | . | . | ? | .
COc1ccc2nc(N3CCN(C(=O)c4ccc5ncsc5c4)CC3)sc2c1 | 5% | ? | . | . | ? | .
O=C(CN1CCN(Cc2ccccc2)CC1)Nc1ccc([N+](=O)[O-])cc1C(=O)Nc1ccccc1F | -17% | 10µM* | -7% | 0 | ? | -11
Oc1ccc(CCC2CCCCN2Cc2nc(C3CC3)no2)cc1 (configuration not stated) | 0% | -28% | -2% | 8 | -23% | -1
Cn1nc(-c2ccccc2)cc1NC(=O)C1CCCCC1 | -1% | 69% | 3% | 41* | 70% | 59
CSCCCNC(=S)N1CCN(c2ccc(C(C)=O)cc2)CC1 | -2% | ? | -2% | 11 | 12µM* | 9
O=C(CSc1nnc(COc2cccc3ccccc23)o1)N1c2ccccc2CCc2ccccc21 | . | -30% | -4% | 2 | 6% | -12
O=S(=O)(c1ccc2ccccc2c1)N1CCN(C2CCN(Cc3ccccc3)CC2)CC1 | 1% | ? | 3% | -3 | 1% | -14
Cn1c(SCC(=O)c2ccc(F)cc2)nnc1-c1cccnc1 | 1% | -4%[5.75 µM] | . | 10 | ? | 25
CCc1cc2c(=O)c(-c3nc(C)cs3)coc2cc1O | -1% | -110% | 8% | 34* | 0% | 38*
O=C(CSc1ccccn1)N/N=C/C=C/c1ccccc1 | -25% | ? | 2% | 32* | 173% | 90*
Cc1ccccc1NC(=O)c1c2c(nc3ccccc13)CCC2 | -4% | 15% | 5% | -4 | -21% | -10
CCOc1ccccc1NC(=O)CN1CCC(NC(=O)Nc2ccccc2)CC1 | 4% | ? | -6% | -5 | -4% | 2
Cc1nc2cc(NC(=O)Nc3cccc4ccccc34)ccc2n1C | 0% | -49% | 0% | 28 | 22% | 83
COc1ccc(OC)c(NC(=O)CN(C)CC(=O)Nc2ccccc2Br)c1 | -1% | -9% | . | -3 | ? | -6
COc1cccc(CN(C)Cc2c(O)ccc3ccccc23)c1 | -3% | ? | 9% | 26 | -1% | 24*
O=C(NCc1ccco1)C1CCCN(S(=O)(=O)c2ccc(Br)cc2)C1 (configuration not stated) | 1% | -15% | 0% | 1 | 15µM* | -16
C=C1CCN(C(Cc2ccccc2)C(=O)Nc2ccc(OC)cc2)S(=O)(=O)c2ccccc21 (configuration not stated) | . | . | . | 9 | . | 17
O=[N+]([O-])c1ccc(Nc2ccccc2F)nc1 | -3% | 29% | -7% | 9 | -31% | -8
Cc1ccc(-c2c[n+](CC(=O)N3c4ccccc4Sc4ccccc43)c3n2CCC3)cc1 | -21% | 3.7µM* | 13% | 7 | ? | -19
COc1cccc(C(=O)Nc2ncc3c(n2)CC(C)(C)CC3=O)c1 | -5% | 31% | -3% | -2 | 15% | 0
CCc1ccc(C(=O)/C=C/c2cnn(C)c2C)s1 | -25% | 245% | -15% | 23* | 475% | 34*
NC(=O)c1ccc(NC(=O)Cc2csc(-c3ccccc3)n2)cc1 | 1% | -2% | 8% | -3 | 11% | -3
Cc1cc(=O)c(C(=O)Nc2cccc(C(=O)NC3CC3)c2)nn1-c1ccccc1Cl | 2% | ? | . | . | 7.4µM* | .
SMILES | SARS PLP yeast | Pf growth 48h | NS1 inh | CHX counter | Pf growth 96h | Shiga toxin inh
COc1ccc(-n2cc(-c3ccccc3)c3c(N4CC(C)OC(C)C4)ncnc32)cc1 (configuration not stated) | -11% | ? | . | 16 | -8% | -8
CCCCc1nc2cc(C(=O)N3CCC(OC)CC3)ccc2o1 | -4% | 31% | 1% | 27* | 49% | 44*
CCN(CC(=O)Nc1ccc(C(=O)OC)cc1)C1CCCCC1 | 9% | -11% | 1% | 2 | -9% | 9
COc1ccc(C(=O)NC2CCCCCC2)cc1S(=O)(=O)N1CCCc2ccccc21 | 0% | . | 6% | 11 | 10µM* | -4
C=C1CC(C)OC(c2ccccc2OCC(O)CN2CCCCC2)C1 (configuration not stated) | -1% | 15µM* | 4% | -4 | 18% | 0
COC(=O)c1cc(O)cc(OC)c1Oc1cc(C)cc(O)c1C(=O)O | -7% | 2.6µM* | 0% | -2 | -4% | 1
Cc1ccc(CCNC(=O)CNC(=S)N(Cc2ccccc2)Cc2cccnc2)cc1 | 1% | ? | . | -6 | 16% | -11
Clc1ccc(-c2c[n+]3c(n2-c2ccccc2)SCC3)cc1 | 0% | 1.2µM* | . | -1 | 0.17µM* | 6
O=C(CCCc1ccccc1)NCCCc1ccccc1 | 2% | 7% | -43% | -2 | -11% | -3
O=C(O)/C=C/c1cccc(NC(=O)c2ccc(Cl)cc2)c1 | 0% | 0.33µM* | -1% | 3 | 5% | 34
O=C(CSc1ccc2nnc(-c3ccccn3)n2n1)Nc1ccccc1F | 9% | 9.3µM* | -4% | 8 | -31% | 8
COc1ccc(/C=C2\C(=O)NC(=S)N2C(=O)c2ccc(C)cc2)cc1 | 0% | 35% | -1% | 35* | 7.4µM* | 59*
Cc1cc(/C=C2\SC(=O)N(C)C2=O)c(C)n1-c1ccc(S(N)(=O)=O)cc1 | -1% | -6% | 2% | 22* | 36% | 42
CCC(C)[C@H](NC(=O)[C@H](Cc1ccccc1)n1c(=O)[nH]c2ccccc2c1=O)C(=O)NCC1CCC(C(=O)O)CC1 (some centres not stated) | -2% | -17% | 5% | -2 | 13µM* | -13
COc1ccc(C)cc1NC(=O)CNc1ccc(C(C)=O)cc1 | 28% | ? | 3% | -3 | ? | -9
Cc1ccc(-n2c(SC3CCOC3=O)nc3ccccc3c2=O)cc1 (configuration not stated) | 0% | 3% | -7% | -3 | -15% | -5
Cc1cc(SCC#N)n2nc(C)c(-c3ccccc3)c2n1 | 2% | -10% | -60% | 23 | 193% | 4
Cc1cccc2nc3c(nc12)-c1ccccc1C3=O | -1% | 42% | -51% | 15 | 6% | 17
COc1cc(/C=N/NC(=O)c2ccncc2)ccc1OC(C)=O | -3% | 8% | 11% | -2 | ? | -11
O=C(CSc1ccc([N+](=O)[O-])cn1)Nc1ccc2c(c1)OCCO2 | 1% | -5% | 5% | 17* | 40% | 34
CC(C)(C)NC(=O)COC(=O)c1ccc(Cl)nc1 | 1% | -1% | . | 11 | ? | 44
CCN(CC)CCC(=O)N1c2ccccc2CCc2ccc(NC(=O)OC(C)C)cc21 | -1% | ? | 2% | -1 | ? | 2
